Screening results (PubChem)
Most compounds without a hit are left out; they make up all but 1.3% or so of the library.
IDH1 R132H inh – blocks human mutant IDH1 R132H enzyme. O75874. IDH1-R132H enzyme, NADPH consumption, diaphorase/resazurin fluorescence. Potency, µM (titrated, usually from 76.6 µM), inactives show at the highest dose activity change, negative = inhibition, hits mostly inhibitors. 390,000 tested, 0.093% active; also: nearly all actives have a fitted effect of over 65% in size
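IDH1-R132H (0.5 ug/mL dispensed) in pH 7.5 Tris buffer was preincubated 30 min with compound, then given a substrate mix of 0.016 mM NADPH and 2 mM alpha-KG for 80 min at room temperature; remaining NADPH was read by diaphorase/resazurin fluorescence.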
rTrxR1 inhibitor – rat TrxR1 inhibition | recombinant rTrxR1, NADPH fluorescence consumption, selenite substrate | Potency, µM (highest dose often 114 µM), for inactives: top-dose activity change, negative = inhibition, usual class: inhibitors | 390,000 tested, 1% active; also: nearly all actives have a fitted effect of over 65% in size
Target sequence (O89049 whole entry, looked up): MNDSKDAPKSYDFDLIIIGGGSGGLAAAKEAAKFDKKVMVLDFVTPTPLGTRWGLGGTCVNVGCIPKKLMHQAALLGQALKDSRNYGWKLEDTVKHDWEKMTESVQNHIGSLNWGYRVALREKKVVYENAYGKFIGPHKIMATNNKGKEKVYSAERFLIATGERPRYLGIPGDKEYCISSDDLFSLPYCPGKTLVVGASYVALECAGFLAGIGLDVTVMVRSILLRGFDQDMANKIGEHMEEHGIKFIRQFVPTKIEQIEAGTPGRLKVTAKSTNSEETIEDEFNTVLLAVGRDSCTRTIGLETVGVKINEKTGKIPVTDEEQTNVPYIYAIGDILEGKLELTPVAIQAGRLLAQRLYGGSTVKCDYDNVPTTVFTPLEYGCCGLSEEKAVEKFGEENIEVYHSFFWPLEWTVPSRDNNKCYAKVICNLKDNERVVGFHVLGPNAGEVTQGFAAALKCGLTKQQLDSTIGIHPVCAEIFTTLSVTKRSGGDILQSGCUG
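Rat TrxR1 (90 nM in the dispensed reagent) was pre-reduced with 400 uM NADPH for 5 min at room temperature, then incubated with compound for 15 min. After 400 uM selenite was added, NADPH fluorescence (Ex 340/Em 450 nm) was followed for 8 min.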
TrxR1 substrate – rat thioredoxin reductase 1 substrate activity; O89049; purified TrxR1 substrate turnover, NADPH consumption readout; Potency, µM (highest dose often 114 µM), for inactives: at the top dose activity change, negative = substrate turnover; 390,000 tested, 0.01% active; AID 588456; also: nearly all actives have a fitted effect of over 50% in size
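Rat TrxR1, dispensed at 90 nM, was prereduced with 400 uM NADPH (final) for 5 min at ~22 deg C, then incubated with compound 15 min before 400 uM selenite. A first-read NADPH fluorescence drop versus no-compound background flagged substrates.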
Anesthetic bind – binds horse apoferritin like a general anesthetic | 350,000 tested, 0.074% active | Potency, µM (doses to about 77.5 µM), for inactives: at the highest dose activity change, negative = displacement, usual class: inhibitors | AID 485281 | apoferritin/1-aminoanthracene competitive binding, fluorescence; also: nearly all actives have a fitted effect of over 20% in size
Target sequence (P02791 2-175 limits assumed): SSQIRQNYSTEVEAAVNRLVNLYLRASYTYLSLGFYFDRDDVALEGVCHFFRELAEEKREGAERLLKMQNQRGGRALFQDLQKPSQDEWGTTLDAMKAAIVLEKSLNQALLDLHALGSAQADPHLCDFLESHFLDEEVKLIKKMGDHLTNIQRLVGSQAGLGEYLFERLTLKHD
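Horse-spleen apoferritin (10 uM) in 50% saturated 1-aminoanthracene in PBS was incubated 10 min at room temperature with compound. Fluorescence (ex 380, em 535 nm) was normalized to free and bound 1-AMA, with concentration-response fitted by a four-parameter Hill equation.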
GALK inhibitor – blocks human galactokinase activity. Purified GALK, Kinase-Glo residual ATP luminescence. Potency, µM (doses to about 57.5 µM), inactives show at the top dose activity change, negative = inhibition, actives largely listed as inhibitors. P51570. 270,000 tested, 0.007% active
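Quantitative HTS: GALK 5 nM, ATP 35 uM, galactose 100 uM, 1 h room temperature, then luciferase-based ATP detection.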
PKM2 activator – activators of human pyruvate kinase M2; purified PKM2, Kinase-Glo ATP luminescence, activation; response scale: 0% is enzyme alone, no compound; P14618; Potency, µM (doses to about 57.5 µM), for inactives: top-dose activation, most hits filed as activators; 260,000 tested, 0.34% active; also: nearly all actives have a fitted effect of over 55% in size
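Purified hPK-M2 (>95%) run at intermediate activity with 0.1 mM ADP and 0.5 mM PEP in 50 mM imidazole pH 7.2, KCl, MgCl2; 1 h room temperature. ATP formed read by Kinase-Glo luminescence; normalized to uninhibited and no-enzyme controls.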
The depositor's hits bear a star; [ ] = remark or other dose. Calls follow the shape of the dose curve; as a rule, active = well fitted curve in the direction sought with a large enough effect; inconclusive = small, poorly fitted or top-dose-only effect, or another doubt; inactive = no such curve, though single readings can be large; an effect the other way counts as inactive or inconclusive. % is scaled to controls: 0 for no effect and ±100 for the full control effect; potency is read from the fitted curve at half-maximal effect.

For Cc1ccc(-c2ccc(=O)n(Cc3c(F)cccc3Cl)n2)cc1 the results were IDH1 R132H inh -12.6%, rTrxR1 inhibitor 11.4%[57.1 µM], TrxR1 substrate 7.6%[57.1 µM] and Anesthetic bind -0.3%.
Screening O=c1cc(N2CCCCC2)c(-c2ccccc2)nn1Cc1ccc(Cl)cc1 returned IDH1 R132H inh -4.5%, rTrxR1 inhibitor -4.7%, TrxR1 substrate 7.7%[57.1 µM], Anesthetic bind -11.2%, GALK inhibitor -0.1% and PKM2 activator 0.6%.
Screening COc1ccc(NC(=O)/C(C#N)=C/c2ccc(Sc3nncn3C)c([N+](=O)[O-])c2)cc1 returned IDH1 R132H inh 6.2%, rTrxR1 inhibitor 50.1µM*, TrxR1 substrate 6.5%, Anesthetic bind -21.3%, GALK inhibitor 5.4% and PKM2 activator 25.4%.
COc1cccc(CN2C(=O)C3(SCC(=O)N3c3ccc(F)cc3)c3ccccc32)c1 (configuration not stated) was read as IDH1 R132H inh 8.7%, rTrxR1 inhibitor 8.8%, TrxR1 substrate -4.7% and Anesthetic bind 11.4%.
Screening CCCCN(CCCNC(=O)CN1N=C(c2ccc(C)cc2)CCC1=O)c1ccccc1 returned IDH1 R132H inh 7.3%, rTrxR1 inhibitor -1.2%[57.1 µM], TrxR1 substrate -13.3%[57.1 µM] and Anesthetic bind 161.0%.
Cc1cccc(-c2noc(-c3cc(C(C)C)[nH]n3)n2)c1 was read as IDH1 R132H inh -3.2%, rTrxR1 inhibitor 15.3%[57.1 µM], TrxR1 substrate -1.4%[57.1 µM] and Anesthetic bind 15.8µM*.
Screening CC1(C)C(=O)C=CC(=O)C(C)(C)C(=O)C=CC(=O)C(C)(C)C2=CC=C(O2)C(C)(C)C(=O)C=CC1=O returned IDH1 R132H inh 2.6%, rTrxR1 inhibitor 15.8µM* and TrxR1 substrate -7.5%.
CC(C)(C)Nc1nc(C#N)nc(Nc2ccccc2)n1 was read as Anesthetic bind -19.1%.
Cc1cccc(CNC(=O)c2cc3cc(S(=O)(=O)N4CCCCC4)ccc3n2C)c1 was read as IDH1 R132H inh 6.2%, rTrxR1 inhibitor 24.0%[57.1 µM], TrxR1 substrate 3.6%[57.1 µM] and Anesthetic bind 1.9%.
O=C(N/N=C/C=C/c1ccco1)C(O)c1ccccc1 (configuration not stated) was read as IDH1 R132H inh 7.5%, rTrxR1 inhibitor 12.6µM* and TrxR1 substrate -3.3%.
For CCOC(=O)c1c(C)[nH]c(C)c1S(=O)(=O)NCC(=O)N(C)c1ccc(C)c(C)c1 the results were IDH1 R132H inh 9.1%, rTrxR1 inhibitor 13.0%[57.1 µM], TrxR1 substrate 6.7%[57.1 µM] and Anesthetic bind -19.2%.
For COc1ccc(CCNC(=O)CS(=O)Cc2nc(-c3cccs3)oc2C)cc1OC (configuration not stated) the results were IDH1 R132H inh 0.1%, rTrxR1 inhibitor 39.8µM*, TrxR1 substrate 2.6%, Anesthetic bind -11.4%, GALK inhibitor -0.5% and PKM2 activator 1.7%.
CCN(Cc1nc(-c2ccc(OC)cc2)oc1C)S(=O)(=O)c1ccc(Cl)cc1 was read as IDH1 R132H inh 0.0%, rTrxR1 inhibitor 12.5%[57.1 µM], TrxR1 substrate 6.3%[57.1 µM] and Anesthetic bind 45.5%.
C/C(=N\OC(=O)c1ccc(C)cc1)c1c(C)nc2cc(C)ccn12 was read as IDH1 R132H inh 18.1%, rTrxR1 inhibitor 28.2µM*, TrxR1 substrate 10.5%[57.1 µM], Anesthetic bind -4.8%, GALK inhibitor 0.0% and PKM2 activator 5.3%.
`O=C(Nc1ccc(F)cc1Cl)C1CCN(c2ncnc3c2nc2n3CCCCC2)CC1` gave IDH1 R132H inh -7.7%, rTrxR1 inhibitor 16.7%, TrxR1 substrate -1.9% and Anesthetic bind -12.0%.
O=C(NC1CC1)c1ccc2nc(-c3ccco3)c(-c3ccco3)nc2c1 was read as rTrxR1 inhibitor 2.51µM* and TrxR1 substrate -2.1%.
For COc1cc(C(=O)NNC(=O)c2ccco2)cc(OC)c1OC the results were IDH1 R132H inh 6.3%, rTrxR1 inhibitor 13.8%, TrxR1 substrate 3.6%, Anesthetic bind -3.4%, GALK inhibitor -0.9% and PKM2 activator 0.0%.
CC1(C)Cc2c(C#N)c(N)sc(=S)c2CS1 was read as IDH1 R132H inh 7.5%, rTrxR1 inhibitor 14.1µM*, TrxR1 substrate 6.1%[57.1 µM], Anesthetic bind inconclusive, GALK inhibitor -0.2% and PKM2 activator 7.1%.
For Cc1cccc(CS(=O)(=O)c2nnc([C@H](Cc3ccccc3)NC(=O)OC(C)(C)C)o2)c1 the results were IDH1 R132H inh -1.4%, rTrxR1 inhibitor 0.398µM*, TrxR1 substrate -1.2%, Anesthetic bind inconclusive, GALK inhibitor 1.6% and PKM2 activator inconclusive.
Screening Clc1ccccc1Cn1c(/C=C/c2ccco2)nc2ccccc21 returned IDH1 R132H inh 2.9%, rTrxR1 inhibitor 50.1µM*, TrxR1 substrate -1.2%, Anesthetic bind -5.9%, GALK inhibitor -2.4% and PKM2 activator -0.1%.
For CC(=O)N1CCc2cc(C(=O)CN3CCN(C(=O)c4ccco4)CC3)ccc21 the results were IDH1 R132H inh -4.3%, rTrxR1 inhibitor 15.8µM*, TrxR1 substrate -1.3%[57.1 µM], Anesthetic bind inconclusive, GALK inhibitor 1.0% and PKM2 activator 7.1%.
CCOC(=O)c1cnc2ccc(OCC)cc2c1N1CCN(c2ccccc2OC)CC1 was read as IDH1 R132H inh 0.1%, rTrxR1 inhibitor -7.2%, TrxR1 substrate -9.1%, Anesthetic bind -2.0%, GALK inhibitor 2.7% and PKM2 activator -5.1%.
Screening Cc1ccc(N2NC(=O)/C(=C\c3cc4c(cc3[N+](=O)[O-])OCO4)C2=O)cc1C returned IDH1 R132H inh 2.3%, rTrxR1 inhibitor 17.8µM*, TrxR1 substrate 6.0%, Anesthetic bind inconclusive and PKM2 activator inconclusive.
For COc1ccc(NC(C)=O)c([N+](=O)[O-])c1[N+](=O)[O-] the results were IDH1 R132H inh 7.1%, rTrxR1 inhibitor 5.01µM* and TrxR1 substrate 4.8%.
For COC(=O)c1cc(NC(=O)c2ccccc2)c(=O)oc1C the results were IDH1 R132H inh 3.9%, rTrxR1 inhibitor 11.7%[11.4 µM], TrxR1 substrate 4.6%[11.4 µM], Anesthetic bind -1.5%, GALK inhibitor -0.7% and PKM2 activator -13.4%.
For O=C(NC1CCCCC1)c1cccs1 the results were IDH1 R132H inh -2.2%, rTrxR1 inhibitor -4.8%, TrxR1 substrate -3.3%, Anesthetic bind 12.6µM*, GALK inhibitor 2.0% and PKM2 activator 1.1%.
